PrPC surface inh – inhibitors of human cell surface prion protein PrPC, primary screen, cell-based, TR-FRET. Major prion protein (Homo sapiens), P04156. TR-FRET read-out. inhibition, % at 13.8 µM. 370,000 compounds, 0.43% hits. AID 720596, 2013; in the data active = inhibition above about 24%; also: 0% = median of the test wells and 100% = reference compound wells
PrP 5UTR inh – inhibition of PrP 5' UTR reporter expression; cell-based PrP 5' UTR mRNA reporter, plate reader; inhibition, % (test concentration not listed); AID 488862, 2010; 340,000 compounds, 0.35% hits; in the data active = inhibition above about 52%; also: 0 = median of the neutral control wells
PriA SSB inh – inhibitors of Klebsiella pneumoniae PriA binding to SSB C-terminal tail, primary screen, biochemical, AlphaScreen | PriA–SSB C-terminal tail interaction (Klebsiella pneumoniae) | AlphaScreen SSBct-PriA binding, biotinylated peptide | inhibition, % at 33 µM | 430,000 compounds, 0.6% hits | AID 1272365, 2023; in the data active = inhibition mostly above about 37%, no sharp cut-off; inactive = mostly below about 20%;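 also: plate controls were negative control peptide for no effect and reference peptide for full effect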
PfHsp40 yeast – rescue of yeast from PfHsp40 toxicity, primary screen, S. cerevisiae, ATP luminescence | S. cerevisiae expressing PfHsp40, growth rescue | growth rescue, % at 12.5 µM | AID 504582, 2011 | 340,000 compounds, 0.68% hits; in the data active = growth rescue above about 28%, passing the limit was not always enough;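 also: yeast W303a lacking pdr1 and pdr3 grown in galactose medium; growth measured after three days at 30 °C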
BJeLR lethal – MLPCN primary cell-based screen for lethality selective to Ras in HRASV12 cells; BJeLR (HRASV12) viability, CellTiter-Glo ATP luminescence, 48 h; inhibition, % (concentration not given with the values); 300,000 compounds, 0.17% hits; AID 1554, 2009; in the data active = inhibition above about 50%
Yp Topo-I inh – Yersinia pestis topoisomerase I inhibitors, primary screen, biochemical, cleavage product accumulation, plate reader, single point; Y. pestis Topo-I cleavage product accumulation; 360,000 compounds, 0.064% hits; DNA topoisomerase I (Yersinia pestis CO92); activity, % at 10 µM; in the data active = activity above about 50%, passing the limit was not always enough
Active calls of the source: *; / = no result given; ! = not confirmed by another sample. Shown are actives, neighbours in structure and some others; about 1.7% of the full set was active somewhere.

SMILES | PrPC surface inh | PrP 5UTR inh | PriA SSB inh | PfHsp40 yeast | BJeLR lethal | Yp Topo-I inh
CCCCC/C=C/C1=CC(=O)C[C@H](c2ccc3c(c2)OCO3)C1 | 4 | -12 | -2 | 3 | / | 63*
Cc1noc(C)c1CC(=O)N1CCC[C@H](Cc2nc(C3CC3)no2)C1 | / | / | -15 | / | / | /
O=C(O)C/C(=C\c1cccc(NC(=O)c2ccccc2Cl)c1)c1nc2ccccc2s1 | -8 | -25 | -11 | 28* | -4 | 18
Nc1c(C(=O)NCc2ccccc2)nnn1Cc1ccccc1 | 14 | -1 | 98* | 0 | 0 | -3
COC(=O)c1sc(N2C(=O)C(O)=C(C(=O)c3ccc(C)o3)C2c2ccc(OC)c(OC)c2)nc1C (stereo not drawn) | -3 | -11 | -7 | -1 | -8 | 6
Cc1ccc(S(=O)(=O)N2[C@@H](c3cccc(Cl)c3)C(C(=O)O)=CC[C@H]2c2cccc(Cl)c2)cc1 | 4 | -10 | -7 | 12 | / | 20
O=c1ccc(-n2cccn2)nn1CCNS(=O)(=O)c1ccc(OC(F)(F)F)cc1 | / | / | -12 | / | / | /
CCc1nnc(NC(=O)c2cc(Cl)ccn2)s1 | 8 | -5 | 81* | 5 | 7 | 1
O=C(O)c1ccccc1Nc1ccc([N+](=O)[O-])c2nonc12 | / | 9 | 57*! | 0 | 12 | -3
O=C(Cn1c(-c2ccncc2)nc2ccccc21)Nc1cccc(C(F)(F)F)c1 | / | / | 4 | / | / | /
O=C(N/N=C/c1ccc(-c2cccc([N+](=O)[O-])c2)o1)c1ccccc1O | -4 | -19 | / | 2 | 5 | -6
COc1ccc(CNc2ncnc3sccc23)cc1 | 13 | 0 | 1 | 865* | 7 | 5
COc1ccc(NC(=S)Nc2cccc3ccccc23)cc1OC | 2 | -22 | 43* | 1 | 2 | 1
CC(=CC(=O)c1ccccc1)Nc1ccc2c(c1)OCO2 | / | / | 41* | / | / | /
COc1ccc(S(=O)(=O)N=C2C=C(NS(=O)(=O)c3ccccc3)C(=O)c3ccccc32)cc1 | / | / | 3 | / | / | /
Cc1ccc(C)c(S(=O)(=O)NCCCn2nc(-c3ccco3)ccc2=O)c1 | / | / | -2 | / | / | /
O/N=C/c1cc(Br)ccc1OCc1cccc(F)c1 | 9 | -4 | / | 279* | 13 | 4
COc1ccc(S(=O)(=O)NCc2ccco2)cc1C(=O)O | / | / | 38*! | / | / | /
COc1ccc(C)cc1Nc1n[n+](-c2ccccc2)c(-c2c(Cl)cccc2Cl)s1 | -1 | / | 39* | / | 0 | /
O=c1c2ccccc2nc(-c2cccc(Cl)c2)n1O | -8 | 7 | -3 | 236* | 4 | -4
Oc1cccc(Nc2c3ccccc3nc3ccccc23)c1 | -5 | -10 | 5 | 1 | 16 | -27
COC(=O)N(C)c1nc2ccccc2s1 | 3 | -40 | -5 | 0 | 1 | 0
COc1ccc(SCC(=O)Nc2nc3c(s2)Cc2ccccc2-3)cc1 | / | / | 11 | / | / | /
Cc1ccc(-n2c(C)cc(/C=C3\SC(=O)NC3=O)c2C)cc1 | -9 | -51 | -1 | 1 | 8 | -3
CCC(C(=O)Nc1nc(-c2ccccn2)cs1)c1ccccc1 (stereo not drawn) | / | / | 100* | / | / | /
SMILES | PrPC surface inh | PrP 5UTR inh | PriA SSB inh | PfHsp40 yeast | BJeLR lethal | Yp Topo-I inh
O=C(CC(NCc1ccccn1)C(=O)O)Nc1ccccc1Cl (stereo not drawn) | -1 | -10 | 97* | -2 | 5 | -3
O=C(Oc1c(CN2CCOCC2)cc(Cl)c2cccnc12)c1ccc(F)cc1 | 1 | -13 | 88* | -1 | 17 | 2
Cc1oc2ccc(OC(=O)N(C)C)cc2c1C(=O)OC(C)C | -6 | -7 | -27 | 160* | 5 | 21
CN1CCN(n2c3c(c(SCC(=O)N4CCc5ccccc54)nc2=O)CCC3)CC1 | / | / | 1 | / | / | /
Cc1ccn(-c2ccc(Nc3ccc(NC(=O)c4ccccc4Br)cc3)nn2)n1 | / | / | 35* | / | / | /
O=C(O/N=C(\c1ccccc1)c1ccncc1)c1ccccc1Cl | -6 | -33 | / | 116* | 3 | 22
CN(C)Cc1cc(C(C)(C)C)cc(N2CCOCC2)c1O | 3 | -6 | -7 | 0 | / | 4
COc1ccc(-c2cc(C(=O)NN=Cc3ccc(-c4ccccc4)cc3)[nH]n2)cc1 | 5 | / | / | / | / | /
O=C(N/N=C/c1ccc[nH]1)c1sc2ccccc2c1Cl | 8 | -24 | / | 498* | -10 | 11
CN(C)c1ccc(/C=c2/c3ccccc3n3c2cc(-c2ccc(Cl)cc2)[n+]3C)cc1 | / | / | -9 | / | / | /
O=C(NCc1nn(C2CCCC2)c(=O)c2ccccc12)Nc1ccccc1C(F)(F)F | / | / | -8 | / | / | /
Nc1sc(SCC(=O)NC2CC2)nc1-c1ccccc1 | / | / | 28 | / | / | /
CCOC(=O)c1c(NC(=O)CN2C(=O)C[C@@H](c3ccccc3)Sc3ccccc32)sc2c1CCC2 | / | / | -9 | / | / | /
CCCCOc1ccc(C(=O)NC2CCCCN(Cc3ccc(C)cc3)C2=O)cc1 (stereo not drawn) | 2 | / | / | / | / | /
Cc1cccc(NC(=S)NN=C2CC(C)(C)Oc3ccc(O)cc32)c1 | / | / | 47* | / | / | /
O=C(O)CN1C(=O)CC2(CSc3[nH]c(=O)sc3C2c2ccccc2O)C1=O (stereo not drawn) | / | / | -8 | / | / | /
Brc1ccc(-c2cn3c(n2)CCc2ccc4cccnc4c2-3)cc1 | -10 | -2 | 53* | 4 | -4 | 3
CCCN1CCCc2cc(CCNS(=O)(=O)c3ccc(Br)cc3)ccc21 | / | / | 52* | / | / | /
O=C(/C=C/c1cccs1)Nc1nc(-c2ccccn2)cs1 | / | / | 66* | / | / | /
CC1(C)CCCC(C)(C)N1CC(O)COC1CCCC1 (stereo not drawn) | / | / | -6 | / | / | /
CC(C)CS(=O)(=O)C1CN(S(=O)(=O)c2ccc(Br)s2)C1 | / | / | -4 | / | / | /
CCc1ccccc1NC(=O)Nc1c(C)nc(N2CCCC2)nc1C | / | / | -12 | / | / | /
O=C(NCc1ccc(C(=O)c2cccs2)s1)c1ccoc1 | / | / | 5 | / | / | /
COc1ccc(C(=O)N/N=C/c2sc3ccccc3c2O)cc1 | / | 10 | / | 262* | 34 | -3
Cc1ccc(-c2csc(NC(CO)c3nc4ccccc4n3CCOCCO)n2)cc1 (stereo not drawn) | -4 | -15 | 0 | 34* | -8 | 0
SMILES | PrPC surface inh | PrP 5UTR inh | PriA SSB inh | PfHsp40 yeast | BJeLR lethal | Yp Topo-I inh
CCn1nc([N+](=O)[O-])c(C(C#N)c2nc3ccccc3n2C)c(Cl)c1=O (stereo not drawn) | -13 | -18 | 24 | -2 | -9 | -2
Cc1ccc(OCC(=O)NN=Cc2c(C)[nH]n(-c3ccccc3)c2=O)c([N+](=O)[O-])c1 | / | / | 15 | / | / | /
COc1ccc2c(C)c(CCC(=O)N3CC4C[C@H](C3)Cn3c4cccc3=O)c(=O)oc2c1 | / | / | -2 | / | / | /
CCOC(=O)c1ccc(Nc2n[nH]c3nnc(C)c(=O)n23)cc1 | / | / | -6 | / | / | /
O=C(NNC(=O)c1ccccc1OCc1ccc(F)cc1)c1ccccc1O | -3 | 21 | -8 | 43* | 28 | 4
Cc1cccc(N2C(=O)C=CC2=O)c1 | 6 | -18 | -2 | 1 | / | 7
